Source: the supplement of paper PMC6411743
± gives the standard deviation of the averaged measurements. The full data set covers some 6,200 targets. This sample favours those with the largest changes.

What was measured:
Assay in all cases: NP40-soluble protein abundance relative to vehicle (solubility fold change) (ratio); higher = more soluble protein in presence of AMP-PNP
A0A0A0MSG2|J3KNW4|Q14192 = target: T1, A0A0A0MSG2|J3KNW4|Q14192 (UniProt Q14192)
T1 sequence (whole entry): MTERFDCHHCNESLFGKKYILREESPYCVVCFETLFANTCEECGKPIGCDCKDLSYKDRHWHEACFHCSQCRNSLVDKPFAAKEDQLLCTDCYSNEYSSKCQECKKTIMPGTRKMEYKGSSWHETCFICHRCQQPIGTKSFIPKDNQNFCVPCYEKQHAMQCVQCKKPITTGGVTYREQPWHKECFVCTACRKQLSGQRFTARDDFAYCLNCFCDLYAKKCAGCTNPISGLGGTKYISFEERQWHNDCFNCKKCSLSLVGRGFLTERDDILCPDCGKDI
Method in brief: (§1)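 Across three independent experiments, values are fold changes against the detergent-processed vehicle for each replicate, based on vsn-normalised intensities. The samples were Jurkat crude lysate treated with eight concentrations (0.1 to 10 mM) for 10 min at room temperature and then 3 min at 37 °C. Lysate was solubilised with 0.8% NP40 and benzonase, ultracentrifuged, and the supernatant analysed by TMT-labelled LC-MS/MS.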

A0A0U1RRH6|O94880 = target: T2, A0A0U1RRH6|O94880 (UniProt O94880)
T2 sequence (whole entry): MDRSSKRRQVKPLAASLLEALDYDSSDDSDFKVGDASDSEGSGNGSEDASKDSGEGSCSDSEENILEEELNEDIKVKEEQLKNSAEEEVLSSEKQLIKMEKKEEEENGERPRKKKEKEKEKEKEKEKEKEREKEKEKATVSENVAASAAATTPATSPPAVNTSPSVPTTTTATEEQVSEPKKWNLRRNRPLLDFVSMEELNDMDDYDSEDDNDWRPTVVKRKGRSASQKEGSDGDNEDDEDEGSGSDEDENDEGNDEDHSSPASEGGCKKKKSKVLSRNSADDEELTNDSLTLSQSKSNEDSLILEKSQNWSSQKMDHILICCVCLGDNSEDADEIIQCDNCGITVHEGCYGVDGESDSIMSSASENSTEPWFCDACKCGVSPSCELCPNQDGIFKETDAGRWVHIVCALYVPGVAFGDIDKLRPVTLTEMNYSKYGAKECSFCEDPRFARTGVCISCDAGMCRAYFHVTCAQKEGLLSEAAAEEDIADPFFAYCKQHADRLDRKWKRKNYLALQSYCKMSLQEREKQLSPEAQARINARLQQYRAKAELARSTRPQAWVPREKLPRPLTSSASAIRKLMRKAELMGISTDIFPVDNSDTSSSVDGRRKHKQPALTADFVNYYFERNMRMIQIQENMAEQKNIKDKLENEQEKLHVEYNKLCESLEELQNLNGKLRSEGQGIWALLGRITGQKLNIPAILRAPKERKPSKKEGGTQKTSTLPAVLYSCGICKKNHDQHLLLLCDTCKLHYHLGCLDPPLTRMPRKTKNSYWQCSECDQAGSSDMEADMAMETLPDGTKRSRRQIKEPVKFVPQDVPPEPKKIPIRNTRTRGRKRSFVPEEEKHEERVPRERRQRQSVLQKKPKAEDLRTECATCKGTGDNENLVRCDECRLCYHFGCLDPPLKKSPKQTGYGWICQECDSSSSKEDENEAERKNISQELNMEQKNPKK
Method in brief: as §1

ACOX3 = target: T3, ACOX3 (UniProt O15254)
T3 sequence (whole entry): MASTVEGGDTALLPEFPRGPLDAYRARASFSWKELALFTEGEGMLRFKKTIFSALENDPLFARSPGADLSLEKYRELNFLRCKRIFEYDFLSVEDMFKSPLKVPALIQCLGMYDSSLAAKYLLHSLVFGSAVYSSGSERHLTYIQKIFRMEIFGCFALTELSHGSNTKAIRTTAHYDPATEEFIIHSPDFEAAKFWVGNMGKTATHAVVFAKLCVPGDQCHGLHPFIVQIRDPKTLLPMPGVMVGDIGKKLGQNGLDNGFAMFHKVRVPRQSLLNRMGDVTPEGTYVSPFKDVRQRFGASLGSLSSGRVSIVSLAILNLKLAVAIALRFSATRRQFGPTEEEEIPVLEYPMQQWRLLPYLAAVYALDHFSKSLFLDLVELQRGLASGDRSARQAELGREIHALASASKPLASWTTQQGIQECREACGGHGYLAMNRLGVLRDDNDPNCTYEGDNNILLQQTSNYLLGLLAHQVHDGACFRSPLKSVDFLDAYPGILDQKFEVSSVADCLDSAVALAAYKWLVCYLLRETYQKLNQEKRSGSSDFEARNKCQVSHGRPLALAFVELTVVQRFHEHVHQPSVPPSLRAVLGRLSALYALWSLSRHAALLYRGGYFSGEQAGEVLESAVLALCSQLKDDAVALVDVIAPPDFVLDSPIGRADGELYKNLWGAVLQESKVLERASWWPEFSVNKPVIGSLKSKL
Method in brief: as §1

C9JI46|Q8N3X6|Q8N3X6-3 = target: T4, C9JI46|Q8N3X6|Q8N3X6-3 (UniProt Q8N3X6)
T4 sequence (whole entry): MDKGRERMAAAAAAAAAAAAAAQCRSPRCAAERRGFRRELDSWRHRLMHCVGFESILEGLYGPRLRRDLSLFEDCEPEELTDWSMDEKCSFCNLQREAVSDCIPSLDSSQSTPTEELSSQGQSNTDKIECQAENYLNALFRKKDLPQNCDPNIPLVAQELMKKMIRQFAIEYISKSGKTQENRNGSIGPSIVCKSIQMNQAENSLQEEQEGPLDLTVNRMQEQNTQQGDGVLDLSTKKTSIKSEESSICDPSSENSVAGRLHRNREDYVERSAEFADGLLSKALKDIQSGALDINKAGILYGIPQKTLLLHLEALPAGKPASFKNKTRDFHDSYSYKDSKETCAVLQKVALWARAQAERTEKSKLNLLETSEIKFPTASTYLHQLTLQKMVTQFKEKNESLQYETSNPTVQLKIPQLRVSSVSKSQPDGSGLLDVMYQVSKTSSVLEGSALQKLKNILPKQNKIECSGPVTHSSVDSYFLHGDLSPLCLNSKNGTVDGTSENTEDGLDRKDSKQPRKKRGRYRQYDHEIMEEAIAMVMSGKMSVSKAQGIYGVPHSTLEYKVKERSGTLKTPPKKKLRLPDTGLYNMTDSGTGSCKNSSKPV
Method in brief: as §1

Nc1ncnc2c1ncn2[C@@H]1O[C@H](COP(=O)(O)OP(=O)(O)NP(=O)(O)O)[C@@H](O)[C@H]1O [adenylyl imidodiphosphate]
NP40-soluble protein abundance (A0A0A0MSG2|J3KNW4|Q14192; concentration: 1mM): 0.991 ± 0.05
NP40-soluble protein abundance (A0A0A0MSG2|J3KNW4|Q14192; concentration: 2mM): 0.988 ± 0.09
NP40-soluble protein abundance (A0A0A0MSG2|J3KNW4|Q14192; concentration: 4mM): 1.02 ± 0.048
NP40-soluble protein abundance (A0A0A0MSG2|J3KNW4|Q14192; concentration: 6mM): 0.966 ± 0.036
NP40-soluble protein abundance (A0A0A0MSG2|J3KNW4|Q14192; concentration: 8mM): 0.979 ± 0.083
NP40-soluble protein abundance (A0A0A0MSG2|J3KNW4|Q14192; concentration: 10mM): 0.947 ± 0.035
NP40-soluble protein abundance (A0A0U1RRH6|O94880; concentration: 1mM): 1.02 ± 0.036
NP40-soluble protein abundance (A0A0U1RRH6|O94880; concentration: 2mM): 1.07 ± 0.03
NP40-soluble protein abundance (A0A0U1RRH6|O94880; concentration: 4mM): 1.14 ± 0.025
NP40-soluble protein abundance (A0A0U1RRH6|O94880; concentration: 6mM): 1.21 ± 0.017
NP40-soluble protein abundance (A0A0U1RRH6|O94880; concentration: 8mM): 1.27 ± 0.035
NP40-soluble protein abundance (A0A0U1RRH6|O94880; concentration: 10mM): 1.36 ± 0.092
NP40-soluble protein abundance (ACOX3; concentration: 1mM): 0.977 ± 0.053
NP40-soluble protein abundance (ACOX3; concentration: 2mM): 0.928 ± 0.076
NP40-soluble protein abundance (ACOX3; concentration: 4mM): 0.967 ± 0.031
NP40-soluble protein abundance (ACOX3; concentration: 6mM): 0.957 ± 0.057
NP40-soluble protein abundance (ACOX3; concentration: 8mM): 0.972 ± 0.07
NP40-soluble protein abundance (ACOX3; concentration: 10mM): 0.918 ± 0.089
NP40-soluble protein abundance (C9JI46|Q8N3X6|Q8N3X6-3; concentration: 1mM): 0.985 ± 0.021
NP40-soluble protein abundance (C9JI46|Q8N3X6|Q8N3X6-3; concentration: 2mM): 1.024 ± 0.0091
NP40-soluble protein abundance (C9JI46|Q8N3X6|Q8N3X6-3; concentration: 4mM): 1.01 ± 0.058
NP40-soluble protein abundance (C9JI46|Q8N3X6|Q8N3X6-3; concentration: 6mM): 0.992 ± 0.017
NP40-soluble protein abundance (C9JI46|Q8N3X6|Q8N3X6-3; concentration: 8mM): 0.952 ± 0.014
NP40-soluble protein abundance (C9JI46|Q8N3X6|Q8N3X6-3; concentration: 10mM): 1 ± 0.039
